Assay results reported in ChEMBL document CHEMBL3433997, “St. Jude Leishmania screening dataset” (2016).

What was measured:
Format in all cases: functional
[1] = target: Solute carrier family 2, facilitated glucose transporter member 1 (Homo sapiens) (UniProt P11166); test: ST_JUDE_LEISH: Cytotoxicity at 2uM final concentration against transgenic Leishmania Mexicana promastigotes LmGLUT1 that are glucose transport deficient and complemented with the human glucose transporter GLUT1. Activity is measured by DNA content using SYBR green in vitro
[2] = target: Hexose transporter 1 (Plasmodium falciparum) (UniProt O97467); test: ST_JUDE_LEISH: Cytotoxicity at 2uM final concentration against transgenic Leishmania Mexicana promastigotes LmPfHT that are glucose transport deficient and complemented with the Plasmodium falciparum hexose transporter. Activity is measured by DNA content using SYBR green in vitro
[3] = target: Glucose transporter (Leishmania mexicana) (UniProt O61059); test: ST_JUDE_LEISH: Cytotoxicity at 2uM final concentration against transgenic Leishmania Mexicana promastigotes LmGT2 that are glucose transport deficient and complemented with the L. Mexicana glucose transporter 2. Activity is measured by DNA content using SYBR green in vitro

Solute carrier family 2, facilitated glucose transporter member 1 (Homo sapiens), sequence (P11166 whole entry): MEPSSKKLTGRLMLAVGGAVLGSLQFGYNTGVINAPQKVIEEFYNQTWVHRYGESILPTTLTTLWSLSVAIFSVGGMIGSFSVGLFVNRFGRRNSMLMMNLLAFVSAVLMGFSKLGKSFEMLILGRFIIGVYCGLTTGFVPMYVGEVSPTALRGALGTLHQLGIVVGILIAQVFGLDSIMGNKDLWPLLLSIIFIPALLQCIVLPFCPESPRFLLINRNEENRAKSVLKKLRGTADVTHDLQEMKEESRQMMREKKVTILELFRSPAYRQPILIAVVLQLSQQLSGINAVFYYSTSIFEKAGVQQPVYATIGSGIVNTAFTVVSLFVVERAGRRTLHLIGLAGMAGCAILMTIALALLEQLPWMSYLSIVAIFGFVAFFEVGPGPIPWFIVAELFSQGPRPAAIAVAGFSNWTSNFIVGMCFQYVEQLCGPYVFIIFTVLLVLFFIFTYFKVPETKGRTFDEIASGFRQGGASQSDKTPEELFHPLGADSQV

| SMILES | inhibition [1] [%] | inhibition [2] [%] | inhibition [3] [%] |
| --- | --- | --- | --- |
| CN(C)CCNC(=O)c1ccc(-c2cnc3ccc(NCc4ccc(Cl)c(Cl)c4)nn23)cc1 | -1.43 | -1.29 | 11.1 |
| CCN(CC)CCOc1ccc(C(O)(C#CC(O)(c2ccc(Br)cc2)c2ccc(OCCN(CC)CC)cc2)c2ccc(Br)cc2)cc1 (stereo not drawn) | 4.97 | 5 | 3.37 |
| CCCn1c(O)nnc1SCC(=O)Nc1cc(C(F)(F)F)ccc1Cl | 6.43 | 4.55 | 6.33 |
| COc1cc(OC)cc(C(=O)Nc2nc(-c3ccc(NC(=O)c4ccccc4)cc3)cs2)c1 | 16.3 | 9.26 | 5.46 |
| O=C1c2ccccc2CN1CCCN1CCC(Oc2ccc(F)cc2)CC1 | -2.87 | -2.18 | -3.86 |
| N=C1N=C(N)NC2(CCCCC2)N1OCC1CCCCC1 | -0.96 | -0.44 | -1.26 |
| CC1(C)N=C(NC(=O)Nc2ccc([N+](=O)[O-])cc2)N=C(N)N1OCc1cccc2ccccc12 | 2.41 | 4.36 | 5.77 |
| CCOc1c(Cl)cc(Cl)cc1CNCCCNc1nc2ccccc2[nH]1 | 1.3 | 6.95 | 4.33 |
| O=C(NCCN1CCCCC1)c1cccc(Nc2nccc(Nc3ccc(Oc4ccccc4)cc3)n2)c1 | -0.01 | -0.85 | -0.27 |
| CN(CCO)Cc1cccc(-c2ccc(NC(=O)c3cccc(C#N)c3)cc2)c1 | 1.6 | 0.52 | -2.56 |
| COc1cc(Nc2nccc(N3CCC(NC(=O)c4cccc(C#N)c4)C3)n2)cc(OC)c1OC (stereo not drawn) | 1.3 | 1.35 | 0.79 |
| Cc1[nH]c(C)c(-c2ccc(-c3cc(C(F)(F)F)cc(C(F)(F)F)c3)nc2)c(=O)c1Br | 4.9 | 5.44 | 5.42 |
| CCOC(=O)c1ccc(N(CCCN(CCCN(c2ccc(C(=O)OCC)cc2)S(=O)(=O)c2ccc(C)cc2)CCc2ccc(O)cc2)S(=O)(=O)c2ccc(C)cc2)cc1 | 2.89 | 2.43 | 1.65 |
| O=C(NCCCCCN1CCCN(C(=O)Nc2ccc(Cl)c(C(F)(F)F)c2)CC1)C1CC1c1ccc(Cl)c(Cl)c1 (stereo not drawn) | 2.42 | 0.79 | 0.24 |
| O=c1[nH]c2c(cc1CNC1CCCCC1)c(-c1ccc(F)cc1)nn2-c1ccccc1 | -1.4 | -1.47 | 0.4 |
| c1cncc(CNc2ncc(-c3ccsc3)c(-c3nccs3)n2)c1 | 5.96 | 8.95 | 7.02 |
| Cc1noc(C)c1-c1cccc(CNCc2ccc(-c3cccc(-c4nc5cc(C(F)(F)F)ccc5[nH]4)c3)cc2)c1 | -0.48 | 1.3 | 1.67 |
| CC(CN(C)C)C(=O)Nc1ccc(-c2csc(-c3nc4ccccc4[nH]3)c2)cc1 (stereo not drawn) | 0.09 | 3.49 | 3.09 |
| Fc1ccc(NC(=S)NCCc2ccccc2)cc1 | 0.73 | -2.25 | 0.04 |
| Cc1ccc(NC(=O)c2ccc3ncccc3c2)cc1OC1CCN(Cc2ccc(F)cc2)C1 (stereo not drawn) | 1.19 | 0.73 | 1.26 |
| CCNc1cc(C)nc(Nc2ccc(F)cc2)n1 | 22.3 | 11.9 | 8.37 |
| CN1CCC(c2c[nH]c3ccc(NC(=O)Nc4ccc(-c5ccncc5)c(Cl)c4Cl)cc23)CC1 | -2.47 | 0.63 | 4.75 |
| CC(C)CCN1CCC(Oc2cccc(NC(=O)c3ccc(C(F)(F)F)cc3)c2)CC1 | 1.54 | -0.13 | 1.09 |
| CC(=O)Nc1csc(-c2cnc(/C=C(\C)C[C@@H]3OC[C@H](C[C@@H]4O[C@H]4[C@@H](C)[C@H](C)O)[C@@H](O)[C@H]3O)o2)c1 | 3.6 | 4.42 | 2.39 |

| SMILES | inhibition [1] [%] | inhibition [2] [%] | inhibition [3] [%] |
| --- | --- | --- | --- |
| CCOc1ccc2nc(N(CCCn3ccnc3)C(=O)C=Cc3cccs3)sc2c1 | 3.54 | 2.73 | -8.76 |
| Cc1ccc(-c2nc3cc(NC(=O)c4ccc([N+](=O)[O-])o4)ccc3o2)cc1Cl | 77 | 85.3 | 68.1 |
| COC[C@H]1CCCN1Cc1ccc(-c2ccc(-c3nc4ccccc4[nH]3)s2)cc1 | 2.15 | 1.84 | 1.25 |
| CCOc1ccccc1CCNC(C)Cc1ccc(C(=O)Nc2ccc(CC(C)NCCc3cccc(Cl)c3)cc2)cc1 (stereo not drawn) | 28 | 34.1 | 3.04 |
| c1ccc(CNCc2cccc(-c3ccc(-c4nc5ccccc5[nH]4)cc3)c2)cc1 | 6.45 | 4.96 | 7.51 |
| COc1ccc2nc(C)cc(NCc3cccc4ccccc34)c2c1 | 2.2 | 3.81 | -0.28 |
| O=C(NCCCCN1CCC(c2ccc(OC(F)(F)F)cc2)CC1)c1ccc(NC(=O)c2ccc(Cl)cc2)cc1 | -1.27 | 0.81 | -1.72 |
| Cc1nnsc1C(=O)Nc1cccc(-c2ccc(-c3nc4cc(F)ccc4[nH]3)cc2)c1 | 3.93 | 3.3 | 4.66 |
| CC(C)c1sc(N2CCCCC2)nc1C(=O)Nc1ccc(F)cc1C(F)(F)F | 2.82 | 0.82 | 2.35 |
| O=S(=O)(NCCN1CCCC1)c1ccc(-c2ccc(CNCc3ccc(F)cc3)cc2)s1 | 7.34 | 5.54 | 0.98 |
| CN(C)C(CNC(=O)c1cc(-c2ccncc2)c(-c2cc3ccccc3[nH]2)o1)c1ccccc1 (stereo not drawn) | 3.53 | 2.32 | 2.06 |
| O=c1ccc2ccc(F)c3c2n1CC3CN1CCC(NCc2cccc(-c3cccs3)c2)CC1 (stereo not drawn) | 6.55 | 8.34 | -6.19 |
| CCC[C@@H]([C@@H](CC1CCC(C)CC1)C(=O)N[C@@H](CCCCNC(=O)c1ccccn1)C(=O)Nc1nccs1)N(O)C=O (stereo partly drawn) | 2.27 | 4.29 | 1.8 |
| CCOc1ccc(C(=O)Nc2nonc2-c2ccc(OC)c(OC)c2)cc1 | -0.49 | 1.82 | 0.47 |
| CCCC(=O)c1cnc2cc(O)ccc2c1Nc1ccccc1C | 6.19 | 6.97 | 0.57 |
| COc1ccc(-c2nnc(Sc3ccc(C#N)c([N+](=O)[O-])c3)n2CC(C)C)cc1 | 0.96 | 3.46 | 1.92 |
| NS(=O)(=O)c1cccc(Br)c1 | 2.38 | 0.12 | 2.22 |
| Cc1nnsc1C(=O)Nc1cccc(-c2cccc(-c3nc4ccccc4[nH]3)c2)c1 | -1.84 | 0.03 | -2.07 |
| Cc1ccc(F)c(OCC2CCCN(c3ccc(C(=O)NC4CC4)cn3)C2)c1 (stereo not drawn) | 3.46 | 4.3 | 2.18 |
| COc1cc(OC)c2c(C)cc(NCCCN3CCOCC3)nc2c1 | 1.92 | 0.95 | -0.42 |
| O=C(Nc1ccc(C(=O)Oc2cccc3ccccc23)cc1)N[C@@H](Cc1ccc(O)cc1)C(=O)NC1CCN(Cc2ccc(O)cc2)C1 (stereo partly drawn) | 20.6 | 17.7 | 17.4 |
| CC(C)CCCC(C)(C)NC[C@@H](O)[C@H](Cc1ccccc1)NC(=O)c1cccc(CCC2CC2)c1 | 3.16 | 4.54 | 4.06 |
| CC(C)(CC1CCCCC1)NC(=O)[C@H](CC1CCCCC1)Nc1ccc(C#N)c2ccccc12 | 1.82 | 1.4 | -1.9 |
| CCCCNC(=O)[C@H](Cc1ccccc1)NC(=O)c1ccc(O)c(-c2ccc(Cl)c(Cl)c2)c1 | 6.46 | 2.06 | 3.71 |

| SMILES | inhibition [1] [%] | inhibition [2] [%] | inhibition [3] [%] |
| --- | --- | --- | --- |
| CS(=O)(=O)Cc1ccc(Nc2nccc(-c3c(-c4cccc(NC(=O)c5c(F)cccc5F)c4)nn4ccccc34)n2)cc1 | 38.6 | 18.8 | 9.09 |
| O=C(NC1CCCCC1)N(Cc1cccc(-c2ccc(CNCc3ccc4c(c3)OCO4)cc2)c1)C1CCN(Cc2ccccc2)CC1 | 8.67 | 5.99 | 3.16 |
| COc1ccc(CNc2ncc(-c3ccsc3)c(-c3nccs3)n2)cc1OC | 0.9 | 0.94 | 2.07 |
| CCOC(=O)c1ccc(NC(=O)Nc2ccc(-c3ccc(-c4nc5cccc(C)c5[nH]4)s3)cc2)cc1 | 1.67 | 0.41 | 0.88 |
| C[C@@H](Nc1nc(NCc2ccccc2)c2sccc2n1)c1ccccc1 | 24 | 22.3 | 8.39 |
| Cc1ccc(-c2csc(C)n2)c(C)c1 | 1.21 | 2.19 | 2.4 |
| O=C(/C=C/c1ccc(Cl)c(Cl)c1)NCCCCCN1CCC(NC(=O)c2ccc(F)cc2F)CC1 | -3.32 | 5.55 | -1.5 |
| CCNc1cc(C(=O)N[C@@H](Cc2ccccc2)[C@H](O)CN[C@@H](C)c2cccc(OC)c2)cc(N2CCCC2=O)c1 | 3.36 | 2.81 | 3.09 |
| CCC(CO)NCC(O)Cn1c2ccc(Cl)cc2c2cc(Cl)ccc21 (stereo not drawn) | 4.65 | 5.96 | 2.18 |
| CCCCC1=CC2C(=O)C(C(=O)OC)=CN=C2C=C1OCc1ccccc1 (stereo not drawn) | -0.41 | -2.57 | -1.77 |
| COc1ccc(-c2nc(NC(=O)Cc3ccc(OC)c(OC)c3)sc2C)cc1 | 1.75 | 3.07 | 1.83 |
| Cc1cc(N2CCCC2)nc(Nc2ccc(NC(=O)c3ccccc3C)cc2)n1 | -1.05 | 6.45 | 0.46 |
| NCC1CCCN1Cc1cccc(-c2ccc(-c3nc4cc(C(F)(F)F)ccc4[nH]3)cc2)c1 (stereo not drawn) | 0.06 | 0.65 | -0.43 |
| Fc1ccccc1COc1ccc(Nc2ncnc3ccc(I)cc23)cc1Cl | 18.2 | 9.09 | 4.67 |
| CC(C)CCN1CCCN(Cc2cccc(NC(=O)c3ccc(-c4ccccc4)cc3)c2)CC1 | 2.17 | 0.14 | -0.09 |
| O=c1ccccn1CCCC1CCCCN1 (stereo not drawn) | 12.2 | 12.2 | 13.5 |
| O=C(Nc1ccc(OC2CCN(Cc3ccsc3)C2)c(Cl)c1)c1ccsc1 (stereo not drawn) | 2.57 | 2.64 | 1.08 |
| CC(C)CNCc1cccc(-c2cccc(CN(CCCN3CCN(C)CC3)C(=O)NC3CCCCC3)c2)c1 | 0.8 | 0.99 | -0.56 |
| CC(O)C1CCCCN1C(=O)c1ccc(-c2cccc(-c3nc4cc(F)ccc4[nH]3)c2)cc1 (stereo not drawn) | 3.01 | 2.87 | 3.89 |
| O=C(NCc1ccc(C(=O)NCc2cccc3ccccc23)cc1)c1ccc(O)c(-c2ccc(Cl)c(Cl)c2)c1 | 0.64 | 2.17 | 0.96 |
| Cc1cc(NC(=O)Nc2ccc(C(C)(C)C)cc2)c2ccccc2n1 | 1.18 | 3.8 | -3.31 |
| CCOc1ccc2c(=NN=Cc3ccc(OC)c(OC)c3)cc(C)[nH]c2c1 | 4.95 | 3.84 | -0.04 |
| Cc1sc(NC(=O)Cc2cccc(C(F)(F)F)c2)nc1-c1cccc(Cl)c1 | 9.6 | 8.91 | 8.34 |
